About 430 (19%) of roughly 2,300 compounds were called active.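 Rule for the calls: active = remaining agonist calcium response no higher than 100% minus 3 SD of agonist-only control wells, with starting fluorescence near control levels; inactive = the rest.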 These entries were drawn from the full list.
biological target: Mas-related G-protein coupled receptor member X1 (Homo sapiens) (UniProt Q96LB2); experiment: blockers of BAM8-22 MrgX1 calcium response – HEK293 cells, Fluo-4 calcium flux, confirmation (AID 602420); settings: MrgX1-HEK293, BAM8-22 calcium flux, at 10 µM; active compounds read low
Sequence (Q96LB2 whole entry, looked up): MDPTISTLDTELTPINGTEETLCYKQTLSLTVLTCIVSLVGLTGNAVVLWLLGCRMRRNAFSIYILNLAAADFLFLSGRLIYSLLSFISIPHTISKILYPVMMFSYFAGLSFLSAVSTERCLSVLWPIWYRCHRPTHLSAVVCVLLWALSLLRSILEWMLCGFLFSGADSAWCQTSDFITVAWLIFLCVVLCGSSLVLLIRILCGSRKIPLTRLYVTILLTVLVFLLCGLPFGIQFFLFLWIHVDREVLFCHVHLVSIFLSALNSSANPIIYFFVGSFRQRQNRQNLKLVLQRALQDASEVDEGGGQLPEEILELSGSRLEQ

Row | SMILES | remaining BAM8-22 calcium response % of control (active compounds read low)
1 | Cc1cccn2c(=O)c(/C=C3\SC(=S)N(CC(C)C)C3=O)c(NCCCOC(C)C)nc12 | 63.8% (active)
2 | Cc1cc(=O)oc2cc(NC(=O)C3CC(=O)N(Cc4ccccc4)C3)ccc12 (stereo unspecified) | inactive
3 | COc1cccc(CNC(=O)C2CCN(S(=O)(=O)c3cccc4cccnc34)CC2)c1 | inactive
4 | N#CC1=C(N)Oc2c(sc3ccccc23)C1c1ccco1 (stereo unspecified) | inactive
5 | COC(=O)c1sccc1NS(=O)(=O)c1ccc(F)cc1F | 80% (active)
6 | CCOC(=O)C1=C(O)/C(=C/c2cc(C)n(-c3ccccc3)c2C)N=C1C | inactive
7 | CCOC(=O)Nc1ccc2c(c1)N(C(=O)CCN1CCN(CCO)CC1)c1ccccc1CC2 | inactive
8 | C=CCSc1nc(Cc2ccc(Cl)cc2)nc2ccccc12 | inactive
9 | c1ccc(-c2[nH]ncc2-c2nc3ccccc3[nH]2)cc1 | inactive
10 | CCC1CCCCN1CCNC(=O)c1[nH]c(C)c(C(C)=O)c1C (stereo unspecified) | inactive
11 | COc1cccc(CCNC(=O)COc2cccc3c2OC(C)(C)C3)c1 | inactive
12 | CC(C)(C)n1c(=O)[nH]c2c(c1=O)CCC2 | inactive
13 | O=C(Cc1ccccn1)c1ccc(O)cc1O | 77.8% (active)
14 | COCCCNC(=O)C1CCN(c2ccc(N3CCOCC3)nn2)CC1 | inactive
15 | COc1ccc(C(=O)CSc2n[nH]c(N)n2)cc1 | inactive
16 | CCOC(=O)c1c(NC(=O)CNC2CCCc3ccccc32)sc(C(N)=O)c1C (stereo unspecified) | inactive
17 | FC(F)Oc1ccc(NC(=S)NCc2ccco2)cc1Cl | inactive
18 | CCOc1ccc(NC(=O)CCNC(=O)c2ccc(Br)cc2)cc1 | inactive
19 | CCS(=O)(=O)c1ccc2c(c1)N(S(=O)(=O)c1ccccc1)CC(C(=O)O)O2 (stereo unspecified) | inactive
20 | CCc1cc2c(SCC(=O)Nc3ncc(Cl)c(C)c3Cl)ncnc2s1 | inactive
21 | O=c1cc(CSc2ccccn2)nc(N2CCN(c3ccccc3)CC2)[nH]1 | inactive
22 | Cc1nccn1CCC1CCCCN1C(=O)CCc1nnc(-c2ccsc2)o1 (stereo unspecified) | inactive
23 | Cc1ccc2nc(-c3ccc(NC(=O)c4cccnc4)cc3)oc2c1 | 67.5% (active)

Row | SMILES | remaining BAM8-22 calcium response % of control (active compounds read low)
24 | COc1ccccc1Oc1nc(-c2cccnc2)nc2ccccc12 | inactive
25 | O=C(CSc1ncccn1)NC(=O)NCc1ccccc1 | inactive
26 | CCN(CC)CC(=O)Nc1nn(-c2ccccc2)nc1C(N)=O | inactive
27 | Cc1ccc2cc(/C=N/Nc3ccc(C(=O)O)cc3)c(Cl)nc2c1 | 37.2% (active)
28 | O=C1CCCN1CCCNC(=S)Nc1ccc(F)c(Cl)c1 | 67.5% (active)
29 | CCc1ccc2nc3sc(C(=O)Nc4nnc(CC)s4)c(N)c3cc2c1 | inactive
30 | CCOC1CCCCC1NS(=O)(=O)c1ccc(Cl)cc1 (stereo unspecified) | inactive
31 | COc1ccc(-n2c(SCC(=O)NCc3ccco3)nnc2-c2c[nH]c3ccccc23)cc1 | inactive
32 | C=CCOc1cccc(C2C(C(=O)c3ccc(C)o3)=C(O)C(=O)N2c2nnc(C)s2)c1 (stereo unspecified) | 63.9% (active)
33 | COc1ccc(C(=O)Nc2c(N)nc(SCC(=O)N3CCC(C)CC3)[nH]c2=O)cc1OC | 83.1% (active)
34 | C(=N\n1cnnc1)/c1cccnc1 | inactive
35 | COc1cc(CCC(=O)Nc2ccncc2Cl)cc(OC)c1OC | inactive
36 | O=C(CN1CCN(c2ccccn2)CC1)NC1CCCCC1 | inactive
37 | Cc1ccc2nc(-c3ccc(NC(=O)CN(C)S(=O)(=O)c4ccccc4)cc3)sc2c1 | inactive
38 | O=S(=O)(c1ccc2ccccc2c1)N1CCN(S(=O)(=O)N2CCOCC2)CC1 | inactive
39 | CCOC(=O)C1=C(O)CSC1=Nc1cccc(Cl)c1 | inactive
40 | Cc1ccc(C(=O)COC(=O)CCN2C(=O)C3C4CC(C(Br)C4Br)C3C2=O)cc1 (stereo unspecified) | inactive
41 | CCOC(=O)CNC(=O)CSc1nc2cccnc2n1CC | inactive
42 | COCC(C)NC(=O)c1ccc(Cl)c(Cl)c1 (stereo unspecified) | inactive
43 | Cc1nn(-c2ccccc2)c2c1C(c1ccc(F)cc1)C(C#N)=C(N)O2 (stereo unspecified) | inactive
44 | Cc1ccc(Nc2nc(-c3ccc(O)cc3O)cs2)nc1 | 82.3% (active)
45 | CC(C)OCCCNc1ncnc2c1[nH]c1ccc(F)cc12 | inactive
46 | Cc1ccc(C(C(=O)NC2CCCCC2)N(C(=O)c2csnn2)C2CC2)o1 (stereo unspecified) | inactive

Reference: PubChem BioAssay AID602420 (Johns Hopkins Ion Channel Center, 2012)
